Rows were chosen to be rich in hits. Some 4.8% of all compounds tested hit in one or more screens of this group.
DAX1 inh-1: inhibitors of DAX1 repression of SF-1 activated StAR promoter | AID 652010 | 1.1% of 370,000 active | HEK293T StAR-luciferase reporter, SF-1/DAX-1 repression relief | inhibition, % at 6.8 µM;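 active means inhibition above the mean over all tested compounds plus 3 SD, cut at about 3.6% in these data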;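 further: 0% = DAX-1 cells with DMSO and 100% = cells lacking DAX-1 with DMSO; higher inhibition means more luminescence from relief of DAX-1 repression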
SMARCA2 activ: SMARCA2 function activation, primary screen. 1% of 370,000 active. AID 652017. MG213 cells, MMTV-luciferase reporter, dexamethasone, overnight. activation, % at 9.1 µM; in the data active means activation above about 7.8%;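 further: 0% = vehicle wells and 100% = reference activator wells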
DAX1 inh-2: inhibits human nuclear receptor DAX1. HEK293 Gal4-DAX1 luciferase reporter, luminescence. inhibition, % at 6.75 µM. 0.99% of 340,000 active. AID 504766;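 active means inhibition above the mean over all tested compounds plus 3 SD, cut at about 4.2% in these data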;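 further: 0% = DAX1-transfected cells with DMSO and 100% = empty-vector control cells with DMSO; inhibition shows as a rise in luminescence from relieved DAX1 repression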
Target sequence (P51843 207-470 limits assumed): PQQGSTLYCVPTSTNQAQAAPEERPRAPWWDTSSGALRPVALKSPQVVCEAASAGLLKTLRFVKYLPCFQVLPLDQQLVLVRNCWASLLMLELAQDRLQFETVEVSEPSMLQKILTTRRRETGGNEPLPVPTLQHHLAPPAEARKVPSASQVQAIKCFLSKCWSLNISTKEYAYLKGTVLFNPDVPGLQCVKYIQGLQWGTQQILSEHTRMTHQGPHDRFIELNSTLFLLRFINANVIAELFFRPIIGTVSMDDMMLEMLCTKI
hgDAF-12 ag: hgDAF-12 agonism, primary luciferase screen | HEK293 GAL4-hgDAF12 UAS-luciferase reporter, agonist luminescence; normalized to butyrate control | activation, % at 6.8 µM | 1.8% of 370,000 active | AID 687014;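 active means activation above a cutoff set at the mean of all screened compounds plus 3 SD, cut at about 10% in these data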;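 further: 0% = DMSO wells and 100% = sodium butyrate wells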
hcDAF-12 act: activators of H. contortus DAF-12 nuclear receptor | HEK293 hcDAF-12 lit1-tk-luc reporter, luminescence; 0% DMSO, 100% Δ7-dafachronic acid | activation, % at 6.8 µM | 1.4% of 370,000 active;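 active means activation above the mean of all tested compounds plus 3 SD, cut at about 5.5% in these data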;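 further: 100% = response to 3 µM Δ7-dafachronic acid high control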
ssDAF12 agonist: S. stercoralis DAF-12 activation, primary screen. activation, % at 6.8 µM. HEK293 ssDAF-12/GRIP1 lit1-tk-luc reporter, luminescence; % of 3 µM dafachronic acid response. 1% of 370,000 active. AID 652126;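 active means activation above the mean over all tested compounds plus 3 SD, cut at about 0.9% in these data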;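 further: 0% = DMSO-only wells and 100% = 3 µM delta7-dafachronic acid wells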
SMARCA2 conf: SMARCA2 activation, confirmation screen | shares compounds with SMARCA2 activ | MG213 cells, MMTV-luciferase with dexamethasone, luminescence, overnight; MG213 cells expressing E1A, Rb sequestered; DMSO wells 0%, reference activator 100% | activation, % at 9.1 µM | 30% of 3,500 active | AID 652260;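 active means activation above its plate's cutoff, the mean activation of tested wells plus 3 SD, cut at about 7.9% in these data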
VP16 Luc act: activates GAL4-VP16 luciferase, flagging SMARCA2 activator hits; shares compounds with SMARCA2 activ; HEK293 GAL4-VP16 pG5luc reporter, luciferase luminescence; scaled: DMSO wells 0%, SAHA wells 100%; activation, % at 9.1 µM; 41% of 3,500 active; AID 686939;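 active means activation above the solvent-only control well mean plus 3 SD, averaged across control plates, cut at about 5.2% in these data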
The depositor's hits bear a star; / = no result given.

SMILES | DAX1 inh-1 | SMARCA2 activ | DAX1 inh-2 | hgDAF-12 ag | hcDAF-12 act | ssDAF12 agonist | SMARCA2 conf | VP16 Luc act
CCN(C[C@H]1N[C@@](Cc2ccccc2)(C(=O)OC)[C@H]2C(=O)N(Cc3ccccc3)C(=O)[C@@H]12)S(=O)(=O)c1ccc(C)cc1 | 1 | 10* | -2 | 2 | -1 | -1 | -7 | -1
O=C(Nc1scc(-c2ccc(F)cc2)c1C(=O)O)c1ccco1 | 2 | -3 | 0 | 4 | 1 | -1 | / | /
COc1cc2c(C#CCCO)c(-c3ccsc3)oc(=O)c2cc1OC | -1 | 9.3* | -3 | -5 | -3 | -2 | 11* | 2
CCOc1cccc(C2NC(=S)NC(C)=C2C(=O)Nc2ccccc2)c1 (configuration not stated) | 1 | -4 | 0 | -1 | 1 | -1 | / | /
CC(OC(=O)C1CCN(c2ccc(C(F)(F)F)cn2)CC1)C(=O)Nc1ccc(S(N)(=O)=O)cc1 (configuration not stated) | 1 | -3 | 1 | 1 | 2 | -1 | / | /
COc1ccc(CNC(=O)C(=O)NCC2CCCO2)cc1 (configuration not stated) | 0 | 0 | 1 | -2 | -2 | -1 | / | /
Cc1ccc(C2=NN(C(=O)CCl)C(c3ccco3)C2)o1 (configuration not stated) | -1 | -4 | -1 | 1 | 0 | -1 | / | /
Cc1cc(C)cc(NC(=O)CCc2nc3sc4c(c3c(=O)[nH]2)CCCC4)c1 | 3 | 24* | 1 | 9 | 4 | -1 | 28* | 1
CCOc1ccc(C(C)=O)cc1CN1C(=O)NC2(CCCCCC2)C1=O | 0 | -4 | 0 | 0 | -2 | -1 | / | /
O=C(/C=C/c1ccc(Br)cc1)c1ccc(NC2=NCCCS2)cc1 | -3 | 25* | -2 | 6 | -1 | -2 | 12* | 2
O=C(O)C1C(C(=O)Nc2ccc(Cl)cc2)C2C=CC1C21CC1 (configuration not stated) | 1 | 8.7* | 1 | 1 | 0 | -1 | -1 | 3
O=C(Nc1nc(=O)c2ccccc2s1)c1ccc(F)cc1 | 0 | 19* | 0 | 3 | 2 | 1 | 8.1* | 8.0*
COc1ccc(C(=O)Cn2nnc(-c3ccccc3F)n2)cc1 | 0 | 1 | 2 | 1 | -2 | -1 | / | /
CC(=O)c1ccc(-n2nnnc2SCC(=O)N2CCc3ccccc3C2)cc1 | 0 | 2 | 0 | 0 | 0 | -1 | / | /
COC(=O)c1ccc(COc2ccc(Cl)cc2)o1 | 0 | 1 | 1 | 3 | -1 | -1 | / | /
COc1ccc(C2=Nn3c(nnc3C3CCCCC3)SC2)cc1OC | 0 | 14* | -1 | -8 | -5 | -2 | 14* | 7.3*
O=C(N/N=C/c1cccc2ccccc12)c1cccnc1 | 0 | 9.1* | 3 | 5 | 0 | -1 | 1 | 3
C[n+]1cccc(NC(=O)c2ccccc2)c1 | 1 | 7 | / | 4 | 0 | -1 | / | /
CCOC(=O)C1(C)CCCN(C(=O)c2cccnc2SC)C1 (configuration not stated) | -1 | -2 | / | -3 | -1 | -1 | / | /
Cc1ccccc1S(=O)Cc1ccc(C(=O)NCCCN2CCCCC2)o1 (configuration not stated) | 0 | 12* | 1 | 1 | 0 | -1 | -6 | 0
COc1cccc2sc(Nc3nnc(-c4ccccc4Cl)o3)nc12 | -5 | 8.8* | -2 | 4 | 3 | 0 | 6 | 2
Cc1ccc(N2CC(C(=O)Nc3nnc(SCc4ccccn4)s3)CC2=O)cc1 (configuration not stated) | 0 | 0 | 0 | -1 | 0 | -1 | / | /
CC1CCN(CCCNC(=O)c2cc3sccc3n2C)CC1 | 0 | 3 | -1 | 0 | 0 | -1 | / | /
Cc1ccc2nc(Cl)c(C3CC(c4cccs4)=NN3S(C)(=O)=O)cc2c1 (configuration not stated) | 0 | 11* | 0 | 6 | 0 | -1 | -1 | 1
Cn1cnc([N+](=O)[O-])c1S(=O)(=O)Oc1ccccc1 | -2 | 20* | -1 | 3 | 1 | -1 | -14 | 6.3*
SMILES | DAX1 inh-1 | SMARCA2 activ | DAX1 inh-2 | hgDAF-12 ag | hcDAF-12 act | ssDAF12 agonist | SMARCA2 conf | VP16 Luc act
Nc1ccccc1/C=C/c1ccccc1N | 2 | 9.9* | 2 | 4 | 1 | -1 | 14* | 10*
COc1ccc2sc3c(=O)[nH]c4ccccc4c3c2c1 | 0 | 0 | 1 | 4 | 2 | -1 | / | /
Cc1ccc(S(=O)(=O)Cc2ccc(C(=O)N3CCC(C(N)=O)CC3)o2)cc1 | -1 | -2 | 0 | 0 | 2 | -1 | / | /
Cc1ccc2nc3c(cc(C(=O)NCC4CCCO4)c(=N)n3C3CCCC3)c(=O)n2c1 (configuration not stated) | 0 | 8.8* | 0 | 3 | -1 | -1 | -1 | 1
CC(=O)Oc1oc(-c2ccccc2)nc1/C=N/c1ccccn1 | 2 | 8.1* | 5.1* | 6 | 2 | -1 | 6 | 8.1*
C/C(=N/N=C1/NC(=O)CC(C(=O)O)S1)c1ccccc1 (configuration not stated) | 0 | 0 | 3 | 3 | 1 | -2 | / | /
C/C(=N\NC(=S)NC1CCCCC1)c1cccs1 | -1 | 2 | 1 | 3 | 3 | -1 | / | /
CN(C)CCNC(=O)c1cccc2ccc(-c3ccc(-c4ccccc4)cc3)nc12 | -1 | 8.6* | -1 | 1 | 2 | 1.2* | 24* | 0
COc1ccc2oc(=O)c(-c3nnc(NCc4ccco4)s3)cc2c1 | 1 | 15* | 4 | 6 | 1 | 0 | 15* | 6.5*
COC(=O)C1C(=O)c2c([nH]c(C(=O)OC3CCCC3)c2C)CC1C (configuration not stated) | 3 | 8.2* | 2 | 9 | 6.0* | 0 | 7 | 8.4*
Cc1ccc(Nc2nc(COC(=O)COc3ccc(C=O)cc3)cs2)cc1 | 1 | 9.8* | 4 | 9 | 5 | 0 | 8.1* | 9.0*
O=C(CSc1nnc2ccccn12)Nc1ncc(Cl)cc1Cl | 0 | 9.5* | 3 | 5 | 2 | 0 | 8.4* | 3
COC(=O)[C@]12C[C@H](CC(=O)NCCCN3CCCC3=O)C(=O)N(Cc3ccco3)C1=C[C@H](COCc1ccccc1)O[C@@H]2C | -1 | -2 | / | 3 | -3 | -1 | / | /
Cc1cccc(C)c1NC(=O)C1C(c2ccc3c(c2)OCO3)=Nc2ccccc2N1C(=O)c1ccccn1 (configuration not stated) | 1 | 8.1* | / | 2 | 4 | 1 | 4 | 0
COc1cc(/C=C/C(=O)OCC(=O)Nc2c(C)n(C)n(-c3ccccc3)c2=O)ccc1OCC#N | 0 | 0 | -1 | -2 | 0 | -1 | / | /
CN1CCN(CCCNC(=O)c2nnc(Cc3c(F)cccc3Cl)o2)CC1 | 0 | -1 | 1 | -1 | -1 | -1 | / | /
C[C@H]1[C@@H](c2ccccc2)Oc2ccc(Cl)cc2S(=O)(=O)N1Cc1cccc(F)c1 | 0 | -2 | / | 0 | 0 | -1 | / | /
Cc1cnc(NC(=O)CN2CCN(c3ccccn3)CC2)s1 | -1 | 12* | 2 | 8 | 1 | 0 | 22* | 1
COc1ccc(C(=O)Nc2ccncc2)c(OC)c1 | 0 | 1 | 1 | 0 | -1 | -1 | / | /

Screening data from PubChem BioAssay.
